Reference: PubChem BioAssay (Tox21)
Records with an inconclusive call do not appear. A call without a number means that no potency is given here. Calls of active or inactive are those of the source. Calls follow the shape of the dose curve; as a rule, active = well fitted activation curve with a large enough effect in the signal ratio in the repeat runs (not every such curve was filed as active); inconclusive = weak or mixed curves, or effect the other way; inactive = flat fitted curve, though single readings scatter; the % refers to the signal ratio.

Assay: qHTS assay to identify small molecule agonists of the endoplasmic reticulum stress response signaling pathway (AID 1159516)
Details: ESRE-bla HeLa, ER stress beta-lactamase reporter, 5 h; series mostly up to 61 µM
Text: National Center for Advancing Translational Sciences [NCATS]
NIH Chemical Genomics Center [NCGC]
U.S. Environmental Protection Agency [EPA]
National Institutes of Environmental Health Sciences [NIEHS]
National Toxicology Program [NTP]
U.S. Food and Drug Administration [FDA]
Endoplasmic Reticulum (ER) plays an important role in cellular signaling, protein folding/maturation, stress response, lipid biosynthesis, calcium storage and release etc. Under stress conditions, proteins in ER misfold or unfold, and leading to the expression of ER stress responsive genes. ER stress has been associated with a variety of pathophysiological conditions such as cancer, inflammation, neurodegenerative diseases, diabetes, ischemic heart disease etc. To identify the compounds that induce ER stress response, an ER stress reporter cell line, CellSensor ESRE-bla HeLa (Life Technologies, Carlsbad, CA) containing a beta-lactamase reporter gene under control of the Endoplasmic reticulum Stress Response Element (ESRE) was used to screen Tox21 10K compound library.
Tox21 Assay Protocol Summary:
ESRE-bla HeLa cells were dispensed at 1,500 cells/6 uL of assay medium per well into black wall/clear-bottom 1536-well plates using a Multidrop Combi (ThermoFisher Scientific, Waltham, MA) dispenser. After the assay plates were incubated at 37 C and 5% CO2 for an overnight, 23 nL of compounds dissolved in DMSO, positive controls or DMSO only was transferred to the assay plate by a Pintool station (Kalypsys, San Diego, CA). The assay plates were incubated at 37 C and 5% CO2 for 5 hr. One uL of LiveBLAzer B/G FRET substrate (Life Technologies) was added using a Flying Reagent Dispenser (Aurora Discovery, San Diego, CA) and the plates were incubated at room temperature for 2 hr. Fluorescence intensity (405 nm excitation, 460 nm and 530 nm emissions) was measured using an Envision plate reader (PerkinElmer, Shelton, CT).
Potency is read from the fitted curve at half-maximal effect.

**Q.** Which Potency does the source give for `CCCCC1=NC2(CCCC2)C(=O)N1Cc1ccc(-c2ccccc2-c2nn[nH]n2)cc1` here?
**A.** The Potency was “inactive”.

**Q.** With `O=C(Cl)c1cc(C(=O)Cl)cc(C(=O)Cl)c1` as the compound, how does the Potency read?
**A.** The Potency was “inactive”.

**Q.** For `CN1CCC(=C2c3ccccc3Sc3ccccc32)CC1`, which Potency is on record?
**A.** Its Potency is “inactive”.

**Q.** Which Potency does the source give for `CC(=O)c1ccc2c(c1)N(CCCN(C)C)c1ccccc1S2` here?
**A.** The Potency was “inactive”.

**Q.** With `C=CCOc1ccccc1OCC(O)CNC(C)C` (stereo not given) as the compound, how does the Potency read?
**A.** The Potency was “inactive”.

**Q.** Which Potency does the source give for `C#CCN(C)CCCOc1ccc(Cl)cc1Cl` here?
**A.** The Potency was “inactive”.

**Q.** Which Potency does the source give for `CC(C)(O)c1ccc(CNC(=O)c2cccnc2Oc2ccc(F)cc2)cc1` here?
**A.** The Potency was “inactive”.

**Q.** Which Potency does the source give for `CCC(C)(C)CC` here?
**A.** Its Potency is “inactive”.

**Q.** For `CCCCC/C=C\C/C=C\CCCCCCCC(=O)NC(C)c1ccccc1` (stereo not given), which Potency is on record?
**A.** The Potency was “inactive”.

**Q.** With `CN(C)CCN(Cc1ccccc1)c1ccccn1` as the compound, how does the Potency read?
**A.** Its Potency is “inactive”.

**Q.** Which Potency does the source give for `COc1cc(Cl)ccc1Oc1ccc(Cl)cc1Cl` here?
**A.** The Potency was “inactive”.

**Q.** With `CCc1c(C(=O)NN2CCCCC2)nn(-c2ccc(Cl)cc2Cl)c1-c1ccc(Br)cc1` as the compound, how does the Potency read?
**A.** The Potency was “inactive”.

**Q.** For `C=CC(=O)OCCOCCOCCOCCOC(=O)C=C`, which Potency is on record?
**A.** Its Potency is “inactive”.

**Q.** Which Potency does the source give for `CCn1cc(C(=O)O)c(=O)c2cnc(N3CCNCC3)nc21` here?
**A.** Its Potency is “inactive”.

**Q.** For `O=C(O)CC(=O)C(=O)O`, which Potency is on record?
**A.** The Potency was “inactive”.

**Q.** With `Cc1ccc(C(=O)Oc2ccc(C(O)CNC(C)(C)C)cc2OC(=O)c2ccc(C)cc2)cc1` (stereo not given) as the compound, how does the Potency read?
**A.** The Potency was “inactive”.

**Q.** For `CCO[C@H](Cc1ccc(OCCc2ccc(OS(C)(=O)=O)cc2)cc1)C(=O)O`, which Potency is on record?
**A.** Its Potency is “inactive”.

**Q.** For `Nc1ccc(S(=O)(=O)Nc2ccccc2)cc1`, which Potency is on record?
**A.** Its Potency is “inactive”.

**Q.** For `C/C=C(/C(=C/C)c1ccc(OC(C)=O)cc1)c1ccc(OC(C)=O)cc1`, which Potency is on record?
**A.** Its Potency is “inactive”.

**Q.** With `c1cc(CCCc2ccncc2)ccn1` as the compound, how does the Potency read?
**A.** The Potency was “inactive”.

**Q.** For `S=C([S-])NCCNC(=S)[S-].[Mn+2]`, which Potency is on record?
**A.** The Potency was “inactive”.

**Q.** Which Potency does the source give for `O=S(=O)(Oc1ccc(Cl)cc1)c1ccccc1` here?
**A.** Its Potency is “inactive”.

**Q.** With `C=C1C(=C/C=C2\CCC[C@]3(C)[C@@H]([C@H](C)/C=C/[C@@H](O)C4CC4)CC[C@@H]23)C[C@@H](O)C[C@@H]1O` as the compound, how does the Potency read?
**A.** Its Potency is “inactive”.

**Q.** With `CCCC(=O)Nc1ccc(O)c(C(C)=O)c1` as the compound, how does the Potency read?
**A.** The Potency was “inactive”.

**Q.** With `COc1ccc(C(=O)c2ccc(OC)cc2O)c(O)c1` as the compound, how does the Potency read?
**A.** Its Potency is “inactive”.

**Q.** For `c1ccc(C(O[C@H]2CCCN(CCc3ccc4c(c3)OCO4)C2)c2ccccc2)cc1`, which Potency is on record?
**A.** The Potency was “inactive”.

**Q.** For `CCCCO`, which Potency is on record?
**A.** The Potency was “inactive”.

**Q.** For `Cc1ccccc1S(=O)(=O)O`, which Potency is on record?
**A.** Its Potency is “inactive”.

**Q.** Which Potency does the source give for `NCCCN1CCOCC1` here?
**A.** Its Potency is “inactive”.

**Q.** For `Brc1c2ccccc2cc2ccccc12`, which Potency is on record?
**A.** Its Potency is 49.5 µM (active).

**Q.** Which Potency does the source give for `NC(=O)C(c1ccccc1)(c1ccccc1)[C@@H]1CCN(CCc2ccc3c(c2)CCO3)C1` here?
**A.** Its Potency is “inactive”.

**Q.** For `Nc1c(CC(=O)O)cccc1C(=O)c1ccc(Br)cc1`, which Potency is on record?
**A.** The Potency was “inactive”.

**Q.** With `CC(=O)[O][Al]` as the compound, how does the Potency read?
**A.** Its Potency is “inactive”.

**Q.** For `Cc1ncc(CO)c(C=O)c1O`, which Potency is on record?
**A.** Its Potency is “inactive”.

**Q.** With `CCCCCCc1ccc(-c2ccc(C#N)cc2)cc1` as the compound, how does the Potency read?
**A.** The Potency was “inactive”.

**Q.** For `CC(C)O.CC(C)O.CCOC(=O)/C=C(\C)O.CCOC(=O)/C=C(\C)O.[Ti]`, which Potency is on record?
**A.** The Potency was “inactive”.

**Q.** With `COc1cc(C(=O)OCCCN2CCCN(CCCOC(=O)c3cc(OC)c(OC)c(OC)c3)CC2)cc(OC)c1OC` as the compound, how does the Potency read?
**A.** The Potency was “inactive”.

**Q.** Which Potency does the source give for `Cc1cccc(C)c1OCC(=O)N[C@@H](Cc1ccccc1)[C@@H](O)C[C@H](Cc1ccccc1)NC(=O)[C@H](C(C)C)N1CCCNC1=O` here?
**A.** Its Potency is “inactive”.

**Q.** With `CC(CSC(=O)c1ccccc1)C(=O)N1C[C@@H](Sc2ccccc2)C[C@H]1C(=O)O` (stereo not given in full) as the compound, how does the Potency read?
**A.** Its Potency is “inactive”.

**Q.** Which Potency does the source give for `O=C(CS)Nc1ccccc1` here?
**A.** The Potency was “inactive”.
